# Results published in PubChem BioAssay AID720540 (National Center for Advancing Translational Sciences (NCATS), 2013).
# Among all 1,300 compounds or so, about 460 (35%) were called active. Inconclusive results (about 39%) are left out. The call rests on the fitted dose curve; in most records, active means well fitted inhibition curve with a large enough effect; inconclusive means small, poorly fitted or top-dose-only effect; inactive means flat fitted curve, though single readings scatter. The list shows a part of the results.
# Target: Protein phosphatase EYA2 (Homo sapiens) (UniProt O00167)
# Experiment: qHTS for Inhibitors of the Phosphatase Activity of Eya2: Confirmatory Assay for Cherry-picked Compounds; further: nearly all actives have a fitted effect of over 65% in size;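 on activity change, negative = inhibition: 0% = DMSO wells and -100% = EGTA control giving full inhibition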
# Settings: purified EYA2 phosphatase activity, qHTS confirmation; series mostly up to 46.1 µM; activity change, negative = inhibition: at the top concentration
# Summary of the method: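 Eya2 (0.2 uM working solution) preincubated 10 min at room temperature with compound in pH 7.5 HEPES buffer with MgCl2, BSA, DTT. OMFP added (50 uM working solution), 10 min more; fluorescence 485/525 nm, normalized to EGTA and DMSO.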
# Potency means the concentration at half of the fitted maximal effect.
# Sequence of Protein phosphatase EYA2 (Homo sapiens) (O00167 whole entry, looked up): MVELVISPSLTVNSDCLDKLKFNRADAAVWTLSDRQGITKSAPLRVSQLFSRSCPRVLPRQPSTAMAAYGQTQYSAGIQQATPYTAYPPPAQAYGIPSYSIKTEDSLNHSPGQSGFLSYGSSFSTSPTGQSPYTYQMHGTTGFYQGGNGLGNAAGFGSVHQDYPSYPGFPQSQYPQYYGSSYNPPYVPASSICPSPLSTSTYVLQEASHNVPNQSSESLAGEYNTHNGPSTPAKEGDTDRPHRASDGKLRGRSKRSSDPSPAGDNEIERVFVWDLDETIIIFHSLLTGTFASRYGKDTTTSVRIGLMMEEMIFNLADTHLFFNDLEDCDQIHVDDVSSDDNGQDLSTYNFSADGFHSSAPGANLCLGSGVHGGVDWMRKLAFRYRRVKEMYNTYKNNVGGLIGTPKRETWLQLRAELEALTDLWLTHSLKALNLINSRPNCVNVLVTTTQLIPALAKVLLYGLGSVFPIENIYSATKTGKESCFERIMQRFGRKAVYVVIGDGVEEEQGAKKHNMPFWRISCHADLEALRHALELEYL
Compound,"activity change, negative = inhibition",Potency
Cc1ccc(C(=O)Oc2cc(C)n(C)c(=O)c2)cc1,,1.51 µM (active)
COc1cc(NC(=O)CSc2ccc(-c3ccccn3)nn2)cc(OC)c1,,2.13 µM (active)
C1=Cc2ccccc2/C1=C\c1cc2c3c(c1)CCCN3CCC2,,7.57 µM (active)
NCC(=O)Nc1ccc(Cl)cc1C(=O)c1ccc[nH]1,-11.7% (inactive),
CN(C)CCNc1ccc2ncn3c4ccc(O)cc4c(=O)c1c23,,3.38 µM (active)
COc1cc(NS(=O)(=O)c2ccc(N/C=C\C(=O)c3ccc(OC)c(OC)c3)cc2)nc(OC)n1,,9.53 µM (active)
CCOc1ccc2ccccc2c1C(=O)N[C@@H]1C(=O)N2[C@@H]1SC(C)(C)[C@@H]2C(=O)O,-15.5% (inactive),
COc1ccc(-c2cc(C3CCNCC3)[nH]n2)cc1,-8.52% (inactive),
Cc1nc(-n2[nH]c3c(c2=O)CCCC3)[nH]c(=O)c1Cc1ccccc1,,19 µM (active)
Cc1cc2oc(C(=O)N3CCN(Cc4ccccc4)CC3)c(C)c2cc1C,-28.7% (inactive),
Cc1ccc(OCCSc2nc3ccccc3n2CCC(=O)O)c(C(C)C)c1,-23.1% (inactive),
CN1CCN(C(c2ccccn2)c2cc(Cl)c3cccnc3c2O)CC1 (stereo not given),,2.39 µM (active)
COc1ccccc1-c1noc2c1C(=O)N(Cc1cn(-c3ccc(Cl)cc3)nn1)CC2,-24.7% (inactive),
CCOc1ccccc1O[C@H](c1ccccc1)[C@H]1CNCCO1,-7.05% (inactive),
CN(C1=C(N2CCCCC2)C(=O)c2ccccc2C1=O)c1ccccc1,,1.2 µM (active)
Nc1nc2c(c(=O)[nH]1)C(c1ccccc1)C1=C(N2)c2ccccc2C1=O (stereo not given),,1.69 µM (active)
Cc1cc(C(=O)COC(=O)c2ccc(O)cc2)c(C)n1CCc1ccc(F)cc1,-22.6% (inactive),
COC1=C(Nc2ccc(OC)cc2)C(=O)c2ccccc2C1=O,,6.01 µM (active)
CNC(=O)c1ccc(Nc2nnc(-c3ccc(C(N)=O)cc3)c3ccccc23)cc1,,4.78 µM (active)
O=C(CCS(=O)(=O)c1ccc(F)cc1)Nc1nc(-c2ccccn2)cs1,,13.5 µM (active)
COc1ccc2[nH]cc(CCn3ccc(O)c(C/C=C/c4ccccc4)c3=O)c2c1,,21.3 µM (active)
O=C(O)CCN1C(=O)/C(=C/c2ccc(-c3nc4ccccc4s3)o2)SC1=S,,3.79 µM (active)
CC(=O)Nc1ccc(S(=O)(=O)Nc2ccc(N3CCCCC3)cc2)cc1,,8.49 µM (active)
CN(C)CCNc1ccc2nnn3c4ccc(O)cc4c(=O)c1c23,,1.69 µM (active)

Compound,"activity change, negative = inhibition",Potency
CCc1ccc(N=C2NC(=O)/C(=C/c3cc(OC)c(O)c(OC)c3)S2)cc1,,19 µM (active)
CN(C)c1ccc(/C=C2\C=Cc3cc(N)ccc32)cc1,,8.49 µM (active)
COc1cccc(OC)c1C(=O)OCC(=O)NCC1CCCCC1,-9.42% (inactive),
CN1C(=O)/C(=C2\SC(=S)N(NC(=O)c3cccnc3)C2=O)c2ccccc21,,9.53 µM (active)
CC(C)Cc1nc2oc3c(=O)[nH]cnc3c2c2c1CCC2,,19 µM (active)
N#Cc1ccc(CSc2nnc(-c3c[nH]c4ccccc34)n2-c2ccccc2)cc1,-25.4% (inactive),
COC(=O)c1ccc(NC(=O)c2ccc3c(c2)C(=O)N(Cc2cccnc2)C3=O)cc1,-19.5% (inactive),
Cc1c(C(=O)/C=C/N(C)C)nnn1-c1ccc(Cl)cc1Cl,-1.95% (inactive),
O=C(Oc1ccc(C(=S)N2CCOCC2)cc1)c1ccccc1F,,6.01 µM (active)
Cc1nc2ncccn2c1-c1csc(Nc2ccccc2)n1,,3.38 µM (active)
COc1ccc2c(c1)C=C/C2=C\c1ccc(N(C)C)cc1,,5.36 µM (active)
O=C1c2cccc3cccc(c23)C(=O)N1CCCN1CCN(c2ccc(F)cc2)CC1,,15.1 µM (active)
O=S(=O)(c1cc(O)ccc1O)c1cccc2c(S(=O)(=O)c3cc(O)ccc3O)cccc12,,15.1 µM (active)
O=C(O)c1ccc(CSc2nc3ccccc3c(=O)n2-c2ccccc2)cc1,-26.9% (inactive),
COc1cc2nc(/C=C/c3ccc(N(C)C)cc3)sc2cc1SC,,19 µM (active)
COc1ccc(C(=O)C2CCCN(C(=O)c3cccc(N(C)C)c3)C2)cc1OC (stereo not given),-24.1% (inactive),
CCOC(=O)c1ccc(NC(=S)N2CCN(CCN=CC3=C(O)CC(c4ccccc4)CC3=O)CC2)cc1 (stereo not given),-0.24% (inactive),
Cc1ccc(NC(=O)CSc2cccc3cccnc23)c(C)c1,,5.36 µM (active)
CC(=O)Oc1cccc2c1C(=O)C1CC=CC(OC(C)=O)C1C2=O (stereo not given),,15.1 µM (active)
O=C1C(=O)C(c2ccc(O)cc2O)Oc2cc(O)cc(O)c21 (stereo not given),,8.49 µM (active)
COc1cc2[nH]cc(C(=O)NCc3ccccc3)c(=O)c2cc1OC,,5.36 µM (active)
CC(C)S(=O)(=O)c1cnc(-c2ccccn2)nc1N,,16.9 µM (active)
O=C(/C=C\c1ccccc1)Oc1cccc2cccnc12,,7.57 µM (active)
Cc1ccc(Nc2nc(NCCO)nc3c2cnn3C)cc1Cl,,7.57 µM (active)

Compound,"activity change, negative = inhibition",Potency
CCCCn1nc(C(=O)Nc2ccc3c(c2)OCO3)c2ccccc2c1=O,,12 µM (active)
O=C(NC1CC1)c1ccc2nc(-c3ccco3)c(-c3ccco3)nc2c1,,13.5 µM (active)
O=C(NC1CCCCC1)N1CCN(C2CCCCC2)CC1,2.04% (inactive),
COc1ccc(N2CCN(C(c3cccs3)C(C)NC(=O)c3ccc4c(c3)OCO4)CC2)cc1 (stereo not given),1.89% (inactive),
CCOc1ccc(/C=C2\SC(=S)N(CCC(=O)Nc3ccc(C(=O)O)cc3)C2=O)cc1,,19 µM (active)
COc1ccc(-n2nc(C)cc2Nc2ccccc2C(=O)O)cc1,,6.01 µM (active)
COc1ccc(-c2nc(N)ncc2-c2csc(C)n2)c(O)c1,-21.3% (inactive),
O=C(CSc1nnc2c(n1)[nH]c1ccccc12)Nc1ccc(S(=O)(=O)Nc2ncccn2)cc1,,5.36 µM (active)
Cc1ccc(C2CC(c3ccc(Br)cc3)=NN2C(=O)CSC2=NN3CCCC(=O)N=C3S2)cc1 (stereo not given),-26.2% (inactive),
Cc1nnc2sc(SCC(=O)Nc3ccc(Br)cc3)nn2c1=O,,4.78 µM (active)
Cc1nn(C)c(Cl)c1CN1CCCC(CO)(Cc2cccc(Cl)c2)C1 (stereo not given),-16.1% (inactive),
Cc1cccn2c(=O)c3cc(S(=O)(=O)c4ccc(F)cc4)c(=N)n(Cc4ccco4)c3nc12,-12.7% (inactive),
CSCc1cc(N(C)c2ccccc2)nc(-c2ccccn2)n1,,15.1 µM (active)
Nc1[nH]nc2ncc3cc4ccccc4nc3c12,,15.1 µM (active)
COC(=O)c1ccc(CSc2ccc3nnc(-c4ccccn4)n3n2)o1,,16.9 µM (active)
CN(C)c1ccc2c(c1)C(=NO)c1ccccc1-2,,9.53 µM (active)
CCOC(=O)C1=C(N)Oc2c(oc(CO)cc2=O)C1c1ccc(Cl)cc1 (stereo not given),-29.1% (inactive),
COCCNC(=O)c1cccc(OC2CCN(Cc3ccc(F)cc3OC)CC2)c1,-8.43% (inactive),
Cn1cc(SCC(=O)Nc2ccc3c(c2)OCCO3)c2ccccc21,-12.8% (inactive),
CC(=O)Nc1ccc(OC(=O)c2cc3cc(Br)ccc3oc2=O)cc1,,7.57 µM (active)
O=C(O)c1ccccc1-c1ccccc1C(=O)Nc1ccc2oc(=O)c3ccccc3c2c1,,8.49 µM (active)
COc1ccc(C(=O)Oc2ccc(=O)n(-c3ccccc3)n2)cc1,,8.49 µM (active)
COc1ccc(-c2csc(-c3ccc(C(=O)O)cc3)n2)cc1,-19.6% (inactive),
CC1=CC(C)(C)Nc2ccc(OC(=O)CN3C(=O)c4ccccc4C3=O)cc21,-11.5% (inactive),

Compound,"activity change, negative = inhibition",Potency
Cc1cc(/C=C2\C=Cc3ccccc32)ccc1N(C)C,,7.57 µM (active)
COc1ccc(N=C2SC(C(=O)N3CCN(c4ccc([N+](=O)[O-])cc4)CC3)CC(=O)N2C)cc1 (stereo not given),-14.5% (inactive),
O=C(NNC(=O)c1cc2cc(Br)ccc2oc1=O)c1ccc(O)cc1,-7.2% (inactive),
O=C(NC1=C(Nc2ccc(F)cc2)C(=O)c2ccccc2C1=O)c1ccc(Cl)cc1,-23.3% (inactive),
CCc1nc2ccc(C(=O)NCCCN(C)C)cn2c1N(C)Cc1ccc(OC)cc1,-5.22% (inactive),
CC(NC(=O)c1cc2c(s1)CS(=O)(=O)C2)c1ccccc1 (stereo not given),-5.13% (inactive),
Cc1cc(C)n2nc(C(=O)NC3CCCc4ccccc43)nc2n1 (stereo not given),-9.93% (inactive),
COCc1cc(O)c(O)c(O)c1-c1c(COC)cc(O)c(O)c1O,-12.3% (inactive),
COc1ccc(CCn2c(=N)c(C(=O)NCc3ccco3)cc3c(=O)n4ccccc4nc32)cc1OC,,15.1 µM (active)
O=C(NCc1ccccc1)c1ccc2nc(-c3ccco3)c(-c3ccco3)nc2c1,,8.49 µM (active)
O=C1C(=Cc2ccco2)CCC1=Cc1ccco1,,4.78 µM (active)
O=c1[nH][nH]cc1C=Nc1cc(Cl)ccc1O,,5.36 µM (active)
CC(=O)Oc1ccc(N2C(=O)c3cccc4c([N+](=O)[O-])ccc(c34)C2=O)cc1,-22.5% (inactive),
O=C1c2ccccc2C(=O)c2c(Nc3ccc(CCO)cc3)ccc(O)c21,,6.01 µM (active)
COc1cc(N=c2oc3c(C)ncc(CO)c3cc2C(N)=O)cc(OC)c1OC,,6.75 µM (active)
O=C(COc1ccccc1/C=C1/NC(=O)NC1=O)Nc1ccccc1,-25.6% (inactive),
Cc1cc(NC(=O)CSc2nnnn2-c2ccccc2C)no1,-21.9% (inactive),
COc1ccccc1NC(=O)c1ccc(NC(=O)Cc2n[nH]c(=O)c3ccccc23)cc1,-15.9% (inactive),
CSCCC(=O)Nc1nc(-c2ccccn2)cs1,,19 µM (active)
O=C(CCCl)Nc1cccc2cccnc12,,15.1 µM (active)
O=C(Nc1ccccc1)C1=C(c2ccccc2)S(=O)(=O)CCS1(=O)=O,,13.5 µM (active)
COc1ccc(C(=O)N2CCOCC2)cc1S(=O)(=O)N1CCCc2ccccc21,-12.4% (inactive),
O=C(Cn1ccc(=O)[nH]c1=O)Nc1nccs1,-8.64% (inactive),
